Among the data in PubChem BioAssay are composite z-score and z-score values, retold here.

Activity calls are given as the source filed them. Unless noted, how the calls were made is not given here.

A short description of assay [1]: compounds binding Alexa647 anti-His antibody – biochemical, small-molecule microarray, 635 nm fluorescence, artefact control for SMM control protein annotation, primary screen (AID 1128).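 Further: score merges feature fluorescence with signal-to-noise for each printed compound spot.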 Conditions: higher = more signal.
Assay [2] deals with Human papillomavirus type 1a E7 protein (residues 1-88). As to the kind of experiment: HPV1a E7 small-molecule binders, primary screen, biochemical, small-molecule microarray, residues 1-88, 635 nm (AID 1129). Conditions: small-molecule microarray binding, fluorescence 635 nm; higher = more signal.
For assay [3], the target named is Focal adhesion kinase 1 (Homo sapiens) (UniProt Q05397). Briefly: PTK2 protein binding on printed compound slides – biochemical, small-molecule microarray, 635/667 nm fluorescence, BSA, DTT, primary screen (AID 1130).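 Further: composite of spot emission at 667 nm and signal to noise over triplicate slides.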 Conditions: 635 nm fluorescence, higher = more signal.
Assay [4] relates to Fibrinogen (Alexa647-labelled). As to the kind of experiment: Alexa647-fibrinogen binding to printed small molecules – biochemical, small-molecule microarray, 635/667 nm fluorescence, artefact control for SMM control-protein annotation, profiling panel (AID 1131).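 Further: z-score merges 667 nm fluorescence with per-spot signal-to-noise over triplicate slides.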 Conditions: fibrinogen-A647 binding fluorescence, higher = more signal.
Assay [5] deals with Follistatin (Homo sapiens) (UniProt P19883). As to the kind of experiment: FST protein binding to printed compounds – biochemical, small-molecule microarray, 635/667 nm fluorescence, primary screen (AID 1132). Conditions: 635 nm fluorescence, higher = more signal.
Assay [6] has as its target Fibroblast growth factor 2 (Homo sapiens) (UniProt P09038). Briefly: basic fibroblast growth factor binding to printed compounds – biochemical, small-molecule microarray, 635/667 nm fluorescence, primary screen (AID 1133). Conditions: FGF2, fluorescence 635/667, higher = more signal.
A short description of assay [7]: JC-1 mitochondrial potential readout, lung cancer cells – cell-based, A549, JC-1 fluorescence, basal, 24 h, 100 nL, profiling panel (AID 1138).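 Further: A549 lung adenocarcinoma cells under basal conditions with no added stimulus; test concentration not given here.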 Conditions: higher = more signal.
Assay [8] deals with Lefty1. Briefly: Lefty1 protein binding to printed compounds – biochemical, small-molecule microarray, 635/667 nm fluorescence, primary screen (AID 1139). Conditions: fluorescence 635/667, higher = more signal.
Assay [9] concerns wheat germ agglutinin (Triticum aestivum), Alexa647-labelled. As to the kind of experiment: Alexa647-WGA lectin binding to printed small molecules – biochemical, small-molecule microarray, 635/667 nm fluorescence, artefact control for SMM control-protein annotation, profiling panel (AID 1140).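 Further: score merges 667 nm feature emission with signal to noise over triplicate slides.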 Conditions: WGA-A647 binding, 635 nm fluorescence, higher = more signal.
For assay [10], the target named is Luciferin 4-monooxygenase (Photinus pyralis) (UniProt P08659). Briefly: inhibition of purified Photinus pyralis luciferase – biochemical, luminescence, purified enzyme, 2006 set, primary screen (AID 1141).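 Further: cell-free assay with purified firefly luciferase at 100 ng per well in PBS; test concentration not given here.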 Conditions: purified firefly luciferase, SteadyGlo luminescence, 30 min; higher = more signal, called active from +8 up or from −8 down.
In assay [11] the test system is Wnt5a (protein binding on small-molecule microarray). Briefly: small molecules binding Wnt5a protein – biophysical, small-molecule microarray, 635/667 nm fluorescence, primary screen (AID 1142).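 Further: fluorescence read at 667 nm with signal to noise per printed feature.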 Conditions: 635 nm fluorescence, higher = more signal.
Assay [12] can be described thus: ATP-based viability of Huh7 replicon cells – cell-based, CellTiter-Glo luminescence, basal, 48 h, cytotoxicity control for HCV replication inhibitor project, primary screen (AID 1143).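 Further: Huh7 hepatoma cells carrying a hepatitis C replication reporter with no stimulus; test concentration not given here.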 Conditions: higher = more signal, called active from +8 up or from −8 down. On the technique in general: A replicon is a self-replicating genome or part of one, used to study replication in cells.

A short description of assay [13]: Pseudomonas biofilm growth suppression – PAO1 strain, BacTiter-Glo luminescence, LB-PBS, primary screen (AID 1144). Conditions: P. aeruginosa PAO1 biofilm, 12 h, higher = more signal.
Assay [14] in a line: basal CRE-LacZ reporter activity in PC12 – cell-based, unstimulated, primary screen (AID 1145). Conditions: no forskolin, luminescence, 4.5 h, higher = more signal, called active from +8 up or from −8 down.
The nature of assay [15]: forskolin-driven CRE-LacZ activity in PC12 – cell-based, CRE-LacZ reporter, forskolin-stimulated, primary screen (AID 1146).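 Further: PC12 cells with 6xCRE LacZ reporter stimulated by forskolin 10 µM; beta-galactosidase reporter signal reflecting CREB driven transcription.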 Conditions: luminescence, 4.5 h, higher = more signal, called active from +8 up or from −8 down.
Assay [16] deals with Streptavidin (Streptomyces avidinii) (UniProt P22629). Briefly: compounds binding control protein streptavidin – biophysical, small-molecule microarray, 635/667 nm fluorescence, artefact control for SMM compound annotation, primary screen (AID 1147).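 Further: signal reflects streptavidin binding to arrayed compounds as a control protein.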 Conditions: higher = more signal.
Assay [17] is described as follows: probe aInhba binding on compound microarray – biochemical, small-molecule microarray, 635/667 nm fluorescence, primary screen (AID 1148).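 Further: score merges 667nm spot fluorescence with signal-to-noise for antibody binding to printed compounds.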 Conditions: higher = more signal.
The target in assay [18] is Torsin-1A (Homo sapiens) (UniProt O14656). As to the kind of experiment: TOR1A wild-type binding on microarray – cell lysate, small-molecule microarray, lysate, 635/667 nm, primary screen (AID 1149). Conditions: COS7 hTOR1A-WT lysate, 635 nm fluorescence, higher = more signal.
Assay [19] has the same target. As to the kind of experiment: torsin A mutant lysate binding on microarrays – cell lysate, small-molecule microarray, COS7 lysate, 635/667 nm fluorescence, primary screen (AID 1150).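 Further: score pools 667 nm emission and signal to noise measuring lysate protein binding.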 Conditions: COS7 hTOR1A mutant lysate, 635 nm fluorescence, higher = more signal.
Assay [20] has as its system Sonic hedgehog protein (Shh). As to the kind of experiment: Sonic hedgehog microarray binding compounds – biochemical, small-molecule microarray, 635/667 nm fluorescence, primary screen (AID 1151).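 Further: Shh protein binding to compounds spotted on small-molecule microarray slides; score combines spot fluorescence intensity with signal-to-noise across triplicate slides.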 Conditions: 635 nm fluorescence, higher = more signal.

Sequence of Luciferin 4-monooxygenase (Photinus pyralis) (P08659 whole entry, looked up): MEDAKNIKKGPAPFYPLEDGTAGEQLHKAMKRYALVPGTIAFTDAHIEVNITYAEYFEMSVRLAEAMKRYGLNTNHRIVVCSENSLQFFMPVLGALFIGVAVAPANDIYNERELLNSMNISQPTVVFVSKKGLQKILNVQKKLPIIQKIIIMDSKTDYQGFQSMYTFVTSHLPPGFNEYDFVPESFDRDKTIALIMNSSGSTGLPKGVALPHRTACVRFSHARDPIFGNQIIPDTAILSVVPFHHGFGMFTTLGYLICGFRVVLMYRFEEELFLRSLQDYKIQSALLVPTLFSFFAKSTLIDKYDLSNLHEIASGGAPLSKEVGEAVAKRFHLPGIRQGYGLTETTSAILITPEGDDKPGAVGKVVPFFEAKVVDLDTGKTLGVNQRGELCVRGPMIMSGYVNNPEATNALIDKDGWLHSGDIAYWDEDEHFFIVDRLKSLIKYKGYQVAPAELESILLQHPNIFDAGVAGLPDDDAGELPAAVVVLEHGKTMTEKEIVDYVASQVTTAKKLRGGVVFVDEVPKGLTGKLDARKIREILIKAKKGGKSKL
Sequence of Follistatin (Homo sapiens) (P19883 whole entry, looked up): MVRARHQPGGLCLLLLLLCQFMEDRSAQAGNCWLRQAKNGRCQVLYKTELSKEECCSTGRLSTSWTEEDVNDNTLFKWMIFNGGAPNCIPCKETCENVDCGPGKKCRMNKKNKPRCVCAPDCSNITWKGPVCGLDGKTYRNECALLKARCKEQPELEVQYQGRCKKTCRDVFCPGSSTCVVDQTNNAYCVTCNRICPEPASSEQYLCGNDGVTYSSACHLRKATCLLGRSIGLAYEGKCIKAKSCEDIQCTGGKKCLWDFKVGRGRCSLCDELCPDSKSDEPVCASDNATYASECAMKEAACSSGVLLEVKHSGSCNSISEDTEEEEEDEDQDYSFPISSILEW
Sequence of Fibroblast growth factor 2 (Homo sapiens) (P09038 whole entry, looked up): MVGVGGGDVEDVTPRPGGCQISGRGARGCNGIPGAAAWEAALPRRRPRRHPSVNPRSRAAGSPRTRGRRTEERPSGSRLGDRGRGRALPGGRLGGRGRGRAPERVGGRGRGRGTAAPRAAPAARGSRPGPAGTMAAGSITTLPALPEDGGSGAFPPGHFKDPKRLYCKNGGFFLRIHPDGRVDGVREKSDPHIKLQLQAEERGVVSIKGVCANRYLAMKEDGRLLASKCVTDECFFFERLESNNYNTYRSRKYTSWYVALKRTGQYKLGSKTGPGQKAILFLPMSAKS
Sequence of Torsin-1A (Homo sapiens) (O14656 whole entry, looked up): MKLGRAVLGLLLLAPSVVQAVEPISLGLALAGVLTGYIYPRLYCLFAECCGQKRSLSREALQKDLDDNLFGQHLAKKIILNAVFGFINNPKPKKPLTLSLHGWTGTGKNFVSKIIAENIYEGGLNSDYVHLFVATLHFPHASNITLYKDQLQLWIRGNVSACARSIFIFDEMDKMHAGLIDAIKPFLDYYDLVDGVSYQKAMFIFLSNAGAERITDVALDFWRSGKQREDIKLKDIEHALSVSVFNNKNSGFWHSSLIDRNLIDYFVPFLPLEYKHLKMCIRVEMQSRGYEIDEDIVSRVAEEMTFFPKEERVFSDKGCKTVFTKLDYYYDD
Sequence of Streptavidin (Streptomyces avidinii) (P22629 whole entry, looked up): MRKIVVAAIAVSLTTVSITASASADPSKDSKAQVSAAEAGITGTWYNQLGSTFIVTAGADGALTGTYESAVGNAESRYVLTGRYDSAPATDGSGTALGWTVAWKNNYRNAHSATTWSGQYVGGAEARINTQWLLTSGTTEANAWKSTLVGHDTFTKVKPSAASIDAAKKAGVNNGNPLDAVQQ
Sequence of Focal adhesion kinase 1 (Homo sapiens) (Q05397 whole entry, looked up): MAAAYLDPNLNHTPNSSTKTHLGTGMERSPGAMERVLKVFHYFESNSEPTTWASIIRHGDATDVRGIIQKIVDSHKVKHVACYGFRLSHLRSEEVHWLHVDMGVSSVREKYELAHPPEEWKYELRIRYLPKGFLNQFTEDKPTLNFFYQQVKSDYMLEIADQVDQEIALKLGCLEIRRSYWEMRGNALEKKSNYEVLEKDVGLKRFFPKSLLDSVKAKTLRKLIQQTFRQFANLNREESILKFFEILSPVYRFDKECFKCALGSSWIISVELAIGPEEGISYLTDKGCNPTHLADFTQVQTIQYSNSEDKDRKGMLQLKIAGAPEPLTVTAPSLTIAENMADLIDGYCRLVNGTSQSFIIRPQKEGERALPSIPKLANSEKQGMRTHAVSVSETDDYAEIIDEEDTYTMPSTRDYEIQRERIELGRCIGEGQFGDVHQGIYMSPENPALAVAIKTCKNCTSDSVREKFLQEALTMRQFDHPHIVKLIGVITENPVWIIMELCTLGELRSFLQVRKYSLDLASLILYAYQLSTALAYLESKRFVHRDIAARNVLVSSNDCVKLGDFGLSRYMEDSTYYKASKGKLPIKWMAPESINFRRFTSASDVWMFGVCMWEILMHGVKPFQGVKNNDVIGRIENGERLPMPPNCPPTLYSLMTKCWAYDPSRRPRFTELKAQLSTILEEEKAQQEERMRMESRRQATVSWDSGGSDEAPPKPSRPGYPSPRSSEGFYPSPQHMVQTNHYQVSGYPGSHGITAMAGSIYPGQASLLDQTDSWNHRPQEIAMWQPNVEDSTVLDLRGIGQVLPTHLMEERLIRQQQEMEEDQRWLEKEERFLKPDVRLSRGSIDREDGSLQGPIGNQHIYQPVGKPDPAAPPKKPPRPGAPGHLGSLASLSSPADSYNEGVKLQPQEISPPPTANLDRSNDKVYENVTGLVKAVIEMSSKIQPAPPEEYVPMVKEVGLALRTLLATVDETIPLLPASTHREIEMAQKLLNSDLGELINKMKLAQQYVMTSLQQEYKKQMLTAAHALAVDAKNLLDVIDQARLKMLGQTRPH

`C#C[C@@H]1Oc2ccccc2S(=O)(=O)N2CCC[C@H]12`: the composite z-score in assay [1] is 0.104; in assay [2], -0.283; in assay [3] it was 0.193; in assay [4] it was -0.635; in [5], 0.562; in [6] it was 0.155. Further, the composite z-score is 0.0495 in assay [8]; -0.249 in [9]; 0.0869 in assay [11]; 0.261 in [16]; -0.154 in [17]; -0.0705 in assay [18]. Moreover, the composite z-score amounted to 0.0535 in [19] and 0.101 in [20]. Further, the z-score in assay [7] was -0.273; in [10] it was -0.0351 (inactive); in assay [12] it was 0.299 (inactive); in assay [13], 0.405 (inactive); in [14] it was 1.58 (inactive); in assay [15], 0.14 (inactive).
As to `CCOC(=O)C[C@H]1[C@H](OC(=O)c2cc3ccccc3oc2=O)[C@@H](NC(=O)c2ccc3ccccc3n2)c2cc(OCCCO)ccc2N1C(=O)c1ccccc1`, the composite z-score in [1] came to 1.06; in assay [2], 0.803; in [3], 0.513; in assay [4] it was 0.584; in [5], 1.14; in [6], 1.23. For the same compound, the composite z-score in assay [8] is 0.606; in [9] it was 0.354; in assay [11], 0.537; in assay [16] it was 0.28; in [17], 0.0345; in [18], 0.354. Moreover, the figures for the composite z-score in assay [19] and in assay [20] were 1.37 and 0.574, respectively. Further, the z-score was -0.837 in assay [7]; 0.497 (inactive) in [10]; -2.98 (inactive) in [12]; 0.287 (inactive) in [13]; 11.9 (active) in assay [14]; 0.576 (inactive) in assay [15].
With `CC(CCN1CCc2nc(-c3ccccc3)c(-c3ccccc3)cc2C1)=NOC(C)CN1CCCCc2nc(C)c(C)cc21` (stereo not given), the composite z-score in assay [1] was found to be 0.605; in assay [2], 0.791; in assay [3], 0.718; in [4] it was 0.845; in assay [5], 0.47; in [6], 0.489. Moreover, the composite z-score in assay [8] is 0.593; in assay [9], 0.264; in [11], 0.0802; in [16], 0.393; in assay [17] it was -0.0195; in assay [18], 0.319. Moreover, the composite z-score in assay [19] came to 0.278; in assay [20], 0.569. In addition, the z-score is 1.52 in [7]; -0.0959 (inactive) in [10]; 0.168 (inactive) in assay [12]; -0.075 (inactive) in [13]; -0.147 (inactive) in [14]; 0.0715 (inactive) in assay [15].
With `O=C1[C@H]2[C@H]3[C@H](O)[C@H](O)CC(=NOC[C@@H](O)COCc4ccco4)[C@H]3CC[C@H]2C(=O)N1c1cccc(Oc2ccccc2)c1`, the composite z-score in [1] is -0.304; in assay [2], -0.438; in assay [3], -0.112; in [4], -1.32; in assay [5], -0.924; in assay [6], -0.701. Besides, the composite z-score in assay [8] is -0.021; in [9], 0.503; in assay [11], -0.31; in assay [16] it was -0.393; in [17] it was -0.285; in assay [18], 0.626. Besides, the composite z-score was 0.948 in assay [19] and -0.621 in [20]. Further, the z-score in assay [7] is 0.89; in [10] it was 0.481 (inactive); in assay [12], -0.6 (inactive); in assay [13] it was -0.0166 (inactive); in [14] it was -0.21 (inactive); in assay [15], 0.452 (inactive).
Regarding `Cc1ccc(S[C@]2(C(=O)O)CC(=O)N(Cc3ccccc3)[C@@H]2c2ccc(CO)cc2I)cc1`, the composite z-score in assay [1] is 2.86; in assay [2] it was 0.242; in assay [3] it was 0.284; in [4], 0.186; in assay [5] it was 0.023; in assay [6], -0.697. Besides, the composite z-score in assay [8] is -0.69; in assay [9] it was 0.189; in [11], -0.405; in assay [16], 0.556; in assay [17], -0.0963; in assay [18] it was -0.995. The composite z-score in [19] is -0.604; in assay [20], -0.41. For the same compound, the z-score in assay [7] is 0.305; in assay [10], -0.57 (inactive); in [12], -1.32 (inactive); in [13], 0.116 (inactive); in assay [14], 1.97 (inactive); in assay [15] it was 1.63 (inactive).
